Reference: the supplement of paper PMC13392028
Whole data set: some 4,100 sequences, median “RBNS R-value (6-mer enrichment in protein-bound RNA vs input library)” near 0.96, cut for the highest 2% near 2.4. The sample holds the highest values, similar sequences and a random draw of the others, so the mix is not that of the screen.

Tested on: PyIESI-1 RRM domain (Plasmodium yoelii PY17X_0911200 aa 795-956, GST fusion)
Assay: RBNS R-value (6-mer enrichment in protein-bound RNA vs input library) (ratio); higher = stronger binding preference; the methods of the paper give 50 / 100 / 500 nM protein instead
Method: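 RNA Bind-n-Seq: recombinant GST-tagged IESI-1 RRM domain was incubated at room temperature with a random 40-nt in vitro transcribed RNA library at 250, 500 or 1000 nM protein. Bound RNA was pulled down on glutathione beads and sequenced. R-value is the enrichment of each 6-mer in the bound RNA relative to the input library. Each 6-mer sits inside the random 40-mer context, not as an isolated oligo. Values are replicate 1 only.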

Sequence	RBNS R-value (protein concentration: 250 nM)	RBNS R-value (protein concentration: 500 nM)	RBNS R-value (protein concentration: 1000 nM)
AGCCUU	0.931	0.961	0.982
GAUGAA	4.07	3.66	3.68
ACGAAC	0.96	0.939	0.926
CUGAAC	1.05	1.06	1.05
UUGAAG	1.08	1.11	1.08
CUGACA	1.26	1.25	1.26
CACCUG	1.72	1.67	1.73
CUGAUC	2.39	2.38	2.58
AGUCCU	0.811	0.839	0.826
UCCAGG	1	1	1
CCGAUA	1.32	1.36	1.43
GUCUGG	0.813	0.839	0.796
GAUAAU	1.7	1.73	1.86
GUCAAC	0.681	0.708	0.688
UGAUCG	1.64	1.68	1.74
GAUUUU	3.71	3.43	3.56
GCCCUU	0.971	1.02	1.03
AGGCUU	0.943	0.943	0.919
CCAAAA	1.14	1.1	1.11
CGAUCC	1.19	1.22	1.26

Sequence	RBNS R-value (protein concentration: 250 nM)	RBNS R-value (protein concentration: 500 nM)	RBNS R-value (protein concentration: 1000 nM)
CGACAG	1.01	0.998	0.998
AAAUGC	0.942	0.952	0.985
CCGAUU	2.3	2.23	2.34
CGAUGG	2.05	1.98	2
UGAUUA	6.31	5.88	6.3
UGAUAA	4.34	4.21	4.69
AUUCGC	1.47	1.43	1.46
AUUUAC	0.935	0.952	0.963
UAUUCU	0.707	0.731	0.734
AGGAUG	1.22	1.18	1.18
CGGAUG	1.22	1.18	1.18
CAUUCC	0.948	0.975	0.997
GCAAGC	0.92	0.933	0.931
GAUUAG	2.44	2.41	2.5
AAUGCG	0.941	0.968	0.97
GUGAAA	0.997	0.961	0.925
AUUGAC	1.45	1.46	1.49
CUGAUG	6.48	5.8	5.87
CAAUGA	2.27	2.18	2.28
AAUUAA	0.471	0.515	0.483

Sequence	RBNS R-value (protein concentration: 250 nM)	RBNS R-value (protein concentration: 500 nM)	RBNS R-value (protein concentration: 1000 nM)
CCGCUA	0.743	0.757	0.758
UUGAGA	1.31	1.32	1.31
UGAUUU	7.9	7.06	7.22
GCUGAC	1.21	1.23	1.23
UAUGGG	0.863	0.942	0.916
ACUGAU	4.56	4.17	4.36
CCUGAA	1.23	1.24	1.23
GUCAAU	0.655	0.685	0.671
UUGACC	1.42	1.42	1.47
GAUUCC	2.42	2.37	2.49
CUUGAA	1.18	1.17	1.15
AUGAUC	2.74	2.71	2.97
ACAUCG	0.752	0.777	0.749
AGGAUU	1.06	1.04	0.995
UAGAUG	1.64	1.65	1.73
UGAUCU	2.74	2.75	2.93
UUGAUC	2.63	2.7	2.9
CUGCCA	1.03	1.05	1.07
UUAGCC	0.885	0.907	0.915
UUGCAC	1.32	1.29	1.31
